The panel holds about 83,000 compounds, 20% with a hit somewhere; the sample as a whole holds those more often.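 In brief: 96-well plates, 48 h treatment, single concentration, percent growth endpoint.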 A number with no mark means an inactive call. Active and inactive are the calls of the source. Rule for the calls: active = growth percent below 10; inactive = the rest.
Legend:
Test in all cases: NCI-60 one-dose screen, 48 h (100 = growth as untreated, 0 = no growth, -100 = all killed)
Details in all cases: 10 µM
SK-MEL-2 melanoma = tested on: SK-MEL-2 melanoma
SN12C renal = tested on: SN12C renal
UO-31 renal = tested on: UO-31 renal
TK-10 renal = tested on: TK-10 renal
ACHN renal = tested on: ACHN renal
CAKI-1 renal = tested on: CAKI-1 renal
A498 renal = tested on: A498 renal
CCRF-CEM leukemia = tested on: CCRF-CEM leukemia
MOLT-4 leukemia = tested on: MOLT-4 leukemia
EKVX NSCLC = tested on: EKVX NSCLC

SMILES	growth (SK-MEL-2 melanoma)	growth (SN12C renal)	growth (UO-31 renal)	growth (TK-10 renal)	growth (ACHN renal)	growth (CAKI-1 renal)	growth (A498 renal)	growth (CCRF-CEM leukemia)	growth (MOLT-4 leukemia)	growth (EKVX NSCLC)
CCc1ccc(-c2nnc(COc3ccc(-c4nc5ccccc5[nH]4)cc3OC)o2)cc1	96.7%	21.7%	56.8%	16.7%	-13.9% (active)	60.1%	88.8%	61.8%	71.8%	–
CCCN(CCC)CCCNC(=O)c1cc2c(-c3ccc(OC)c(OC)c3)nn(C)c2s1	-31.3% (active)	20.8%	6.68% (active)	55.8%	25%	28.5%	-0.28% (active)	-15.9% (active)	-8.08% (active)	–
C=CCc1cc(Nc2c3ccc(Cl)cc3nc3ccc(OC)cc23)cc(CN(CC)CC)c1O	18.5%	–	5.47% (active)	12.7%	4.15% (active)	7.85% (active)	–	5.06% (active)	-20.3% (active)	0.403% (active)
CCN(CCCNC(=O)Cc1cc(=O)oc2cc(N(C)C)ccc12)CCNc1ccnc2cc(Cl)ccc12	117%	–	84.7%	87.4%	78.6%	106%	–	53.9%	44.4%	99.8%
COc1cc(CSc2nc3ccc(C)cc3c(=O)n2Cc2ccccc2)cc(OC)c1OC	1.08% (active)	40%	32.1%	52.7%	46.7%	28.8%	7.01% (active)	23.6%	30.8%	–
O=c1[nH]c(=O)n(C2C[C@@H](O)[C@@H](CO)O2)cc1F (some centres undefined)	57.3%	–	10.5%	35.5%	–	31.6%	15.8%	29.1%	32.5%	70.7%
O=c1ccc2nc(-c3ccccc3)nn(-c3ccccc3)c-2c1	44.9%	40.2%	-97.5% (active)	-95.9% (active)	-96% (active)	-90.9% (active)	84.4%	-16.3% (active)	-37.9% (active)	–
COCCOC(=O)NC(=O)Nc1ccc(/C(=N/O)c2ccc(Cl)cc2)cc1	18.7%	–	36.8%	62.6%	39%	–	-14.2% (active)	8.24% (active)	9.91% (active)	29.6%
CC(C)c1ncc(CO)n1Cc1c(Cl)cccc1Cl	101%	113%	90.1%	95%	99.9%	100%	77.8%	103%	101%	–
O=C(Nc1cccc(C(F)(F)F)c1)C(Cl)Cl	97.4%	105%	80.6%	108%	103%	105%	101%	98.8%	98.4%	–
Cc1ccc2c3c(cccc13)-c1ccccc1C2=O	97.2%	–	75.2%	94%	96.8%	–	78.2%	83.5%	87.4%	67.8%
O=C(Nc1ccc(Oc2ccc(Nc3nc4ccccc4s3)cc2)cc1)Nc1ccc(Cl)c(Cl)c1	50.7%	24.9%	25.8%	54.1%	20.3%	37.6%	33.4%	24.5%	9.65% (active)	–
O=NN(CC(=O)N/N=C/C=C\c1ccccc1)CC(=O)N/N=C/C=C/c1ccccc1	111%	78.1%	91.9%	131%	86.4%	91.3%	105%	94.9%	96.9%	–
O=C(Nc1cccc(Cl)c1)OCC(COC(=O)Nc1cccc(Cl)c1)(COC(=O)Nc1cccc(Cl)c1)[N+](=O)[O-]	49.7%	–	30.9%	53.7%	39.8%	–	21.1%	21.4%	4.15% (active)	28.3%
Cc1ccc(-c2cc(-c3cccc(Nc4ccnc5cc(Cl)ccc45)c3)nc3nc(N)[nH]c(=O)c23)cc1	87.6%	96.6%	78.1%	112%	105%	94.8%	109%	56.1%	81.8%	–
CC(=O)n1nc(C(=O)OC(C)(C)C)c2cc(F)c(F)cc21	100%	–	92.6%	113%	108%	–	104%	97.5%	95%	105%

SMILES	growth (SK-MEL-2 melanoma)	growth (SN12C renal)	growth (UO-31 renal)	growth (TK-10 renal)	growth (ACHN renal)	growth (CAKI-1 renal)	growth (A498 renal)	growth (CCRF-CEM leukemia)	growth (MOLT-4 leukemia)	growth (EKVX NSCLC)
O=C(Nc1ccc(OCc2nnc(-c3ccccc3)o2)c(F)c1)Nc1ccc(Cl)c(Cl)c1	72.9%	64%	68.5%	66.2%	39%	68.4%	12.4%	37.6%	43.8%	–
O=C(O)CCCN1C(=O)NC2(C1=O)c1ccccc1-c1ccccc12	83.2%	–	88.4%	90.1%	104%	98.4%	–	96.5%	101%	98.3%
COc1ccc(-c2nc(-c3nc4ccc(OC)cc4[nH]3)c3ccccn23)cc1	71.3%	71.4%	25.5%	79.3%	64.2%	64%	55.5%	33.8%	45.5%	–
O=c1c2cccc3c(Nc4ccc(Br)cn4)ccc(c32)c2nc3ccccc3n12	108%	92.3%	52.1%	78.1%	90.2%	83.9%	93.9%	97.9%	92.9%	–
O=C(O)CNS(=O)(=O)c1ccc(OCCOc2ccc(S(=O)(=O)NCC(=O)O)cc2)cc1	98.5%	–	85.7%	92.7%	102%	–	96.4%	112%	106%	102%
COc1cc(-c2c(C#N)c(N)n3c(nc4ccccc43)c2C#N)cc(Br)c1OC	76.7%	40.1%	17.5%	11.1%	50.1%	69.1%	67.1%	19.6%	43.3%	–
O=C1/C(=C/c2ccc([N+](=O)[O-])s2)Oc2ccc(Cl)cc21	-53.7% (active)	-54.3% (active)	-89.4% (active)	-32.7% (active)	-71.1% (active)	-29.9% (active)	9.57% (active)	2.86% (active)	-15.7% (active)	–
NC1CCC(Nc2nc(NCc3cc(Cl)ccc3O)c3ncn(C4CCCC4)c3n2)CC1 (centres undefined)	-73.7% (active)	–	1.65% (active)	-3.98% (active)	-5.98% (active)	–	-67.1% (active)	-0.96% (active)	-15.5% (active)	-18.7% (active)
N#C/C(=C/c1cc([N+](=O)[O-])ccc1Cl)C(N)=O	88.2%	98.8%	72.7%	108%	105%	86.9%	111%	63.1%	87.1%	–
C=C[C@]1(C)C=C2C(=O)[C@@]3(O)OC(=O)[C@@]4(CCCC(C)(C)[C@H]34)[C@@]2(O)CC1	-66.5% (active)	-66.5% (active)	-99.4% (active)	-95.5% (active)	-100% (active)	-90.6% (active)	-94.6% (active)	-31.5% (active)	-13.6% (active)	–
O=C(Cn1ccc(=O)[nH]c1=O)c1ccc([N+](=O)[O-])o1	101%	108%	109%	63.3%	110%	105%	115%	83%	106%	–
O/N=C1\CCC2CCCCC2C1 (centres undefined)	101%	113%	95.5%	101%	97.3%	96.2%	103%	103%	98.6%	–
Cc1cc(C)c(/C=C2\C(=O)Nc3ccc(NC(=O)CCCCCCC(=O)NO)cc32)[nH]1	-5.24% (active)	44%	66%	10.6%	58.5%	68.7%	-9.05% (active)	23.9%	13.2%	–
CC1(CO)CCCC12OCCO2 (centres undefined)	95.2%	100%	93.7%	107%	102%	101%	94.1%	97.3%	107%	–
O=S(=O)(NCl)c1ccccc1	109%	106%	83.1%	96.2%	105%	94.7%	97.5%	92.5%	98.3%	–
